Results filed as inconclusive are left out. Activity calls are given as the source filed them. Unless noted, the call rests on the fitted dose curve; in most records, active means well fitted curve in the direction sought with a large enough effect in the repeat runs; inconclusive means weak or mixed curves; inactive means no such curve, though single readings can be large; an effect the other way counts as inactive or inconclusive.
How the values were obtained:
[1] = qHTS assay for small molecules that induce genotoxicity in human embryonic kidney cells expressing luciferase-tagged ATAD5 (AID 651632); details: HEK293T ATAD5-luciferase induction, 16 h; series mostly up to 83.3 µM; further: nearly all actives have a fitted effect of over 15% in size
In short: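 Genotoxicity read-out via ATAD5-luciferase: HEK293T cells, 16 hr compound incubation at 37C, Amplite detection.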

[2] = qHTS assay for small molecule agonists of the p53 signaling pathway - cell viability (AID 651633; calls by dose curve; further: nearly all actives have a fitted effect of over 30% in size); details: p53RE-bla HCT-116 viability, ATP luminescence, 16 h; series mostly up to 83.3 µM
In short: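 p53RE-bla cells were treated with compound for 16 hours at 37 C. Cytotoxicity was then measured as CellTiter-Glo luminescence after 30 min at room temperature.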

[3] = qHTS assay for small molecules that induce genotoxicity in human embryonic kidney cells expressing luciferase-tagged ATAD5 - cell viability (AID 651634; calls by dose curve; further: nearly all actives have a fitted effect of over 25% in size); details: HEK293T ATAD5-luc cells viability, CellTiter-Fluor, 15.5 h; series mostly up to 83.3 µM
In short: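 Live-cell protease activity (CellTiter-Fluor, fluorescence) indicates viability. HEK293T cells with luciferase-tagged ATAD5; 15.5 hr compound treatment at 37C.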

[4] = qHTS assay for small molecule disruptors of the mitochondrial membrane potential - cell viability (AID 720634; calls by dose curve;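 further: human HepG2 liver cancer cells; nearly all actives have a fitted effect of over 20% in size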); details: HepG2 viability, ATP luminescence (CellTiter-Glo), 1 h; series mostly up to 83.2 µM
In short: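 Human hepatoma HepG2 cells were treated for 1 hr with test chemicals, then given m-MPI dye and CellTiter-Glo. Cell viability reflects luminescence proportional to cellular ATP.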

[5] = qHTS assay to test for compound auto fluorescence at 590 nm (red) in HepG2 cells (AID 720674); details: HepG2 autofluorescence, red 540/590 nm, 1 h; series mostly up to 91.3 µM
In short: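 Fluorescence at 590 nm emission following 540 nm excitation was recorded from HepG2 wells one hour after compound transfer, with DMSO-only wells as vehicle and Rose Bengal sodium equivalency as the scale.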

[6] = qHTS assay to test for compound auto fluorescence at 535 nm (green) in HepG2 cells (AID 720675); details: green autofluorescence 485/535 nm, 1 h; series mostly up to 91.3 µM
[7] = qHTS assay to test for compound auto fluorescence at 460 nm (blue) in HEK293 cells (AID 720678); details: blue autofluorescence 405/460 nm; series mostly up to 91.3 µM
In short: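 Cells were seeded and left to adhere for 4-5 hr at 37C. Compounds were then pin-transferred. After an overnight incubation at 37C under 5% CO2, intrinsic fluorescence at 405/460 nm was measured and referenced to triamterene.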

[8] = qHTS assay to test for compound auto fluorescence at 590 nm (red) in HEK293 cells (AID 720679); details: red autofluorescence 540/590 nm; series mostly up to 91.3 µM
In short: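 Each well held 2,000 HEK293 cells in medium containing 10% dialyzed FBS. Following 4-5 hr attachment at 37C, 23 nL test compound or DMSO was added; plates sat overnight, and red fluorescence (540/590nm) was recorded.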

[9] = qHTS assay to test for compound auto fluorescence at 535 nm (green) in HEK293 cells (AID 720680); details: green autofluorescence 485/535 nm; series mostly up to 91.3 µM
[10] = qHTS assay to test for compound auto fluorescence at 460 nm (blue) in HEK293 cell free culture (AID 720681); details: cell-free medium, autofluorescence 405/460 nm (blue); series mostly up to 91.3 µM
In short: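 Compounds were added to cell-free DMEM with 10% FBS and fluorescence read directly. The blue channel used 405 nm excitation and 460 nm emission, with triamterene as the reference fluorophore.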

[11] = qHTS assay to test for compound auto fluorescence at 535 nm (green) in HEK293 cell free culture (AID 720682); details: cell-free medium, green autofluorescence 485/535 nm, stronger effect = higher value; series mostly up to 91.3 µM
In short: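 Measurement is a direct plate read of green fluorescence (485 nm in, 535 nm out) after compound addition to serum-supplemented DMEM lacking cells, with fluorescein used to express intensities.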

[12] = qHTS assay to test for compound auto fluorescence at 590 nm (red) in HEK293 cell free culture (AID 720683); details: cell-free medium autofluorescence, Ex540/Em590 red; series mostly up to 91.3 µM
In short: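 Cell-free wells of DMEM with 10% FBS received compound, and intrinsic fluorescence was read at excitation/emission 540/590 nm. Values expressed as equivalence to Rose Bengal sodium.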

[13] = qHTS assay to test for compound auto fluorescence at 590 nm (red) in HepG2 cell free culture (AID 720684); details: cell-free medium autofluorescence, red 540/590 nm; series mostly up to 91.3 µM
In short: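 Compounds are added to culture medium (MEM, 10% FBS) lacking cells, then fluorescence is read at excitation 540 nm, emission 590 nm, with Rose Bengal sodium as the equivalency standard.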

[14] = qHTS assay to test for compound auto fluorescence at 460 nm (blue) in HepG2 cell free culture (AID 720685); details: Cell-free culture medium, blue autofluorescence 405/460 nm; series mostly up to 91.3 µM
In short: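 Compound (23 nL) or DMSO pinned into cell-free MEM with 10% FBS; blue fluorescence read at 405/460 nm excitation/emission, expressed as auto-fluorescence equivalency to triamterene.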

[15] = qHTS assay to test for compound auto fluorescence at 535 nm (green) in HepG2 cell free culture (AID 720686); details: Cell-free medium, green autofluorescence 485/535 nm; series mostly up to 91.3 µM
[16] = qHTS assay to test for compound auto fluorescence at 460 nm (blue) in HepG2 cells (AID 720687); details: autofluorescence 405/460 nm, 1 h; series mostly up to 91.3 µM
In short: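 HepG2 cells in MEM with 10% FBS, attached overnight at 37 C, were exposed to compound or DMSO for 1 hr at 37 C, 5% CO2. Blue fluorescence was read at 405/460 nm, with triamterene as reference fluorophore.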

[17] = qHTS assay for small molecule disruptors of the mitochondrial membrane potential (AID 720635); details: HepG2 mitochondrial membrane potential, Mito-MPS dye ratio; series mostly up to 83.2 µM; further: potency means the concentration at half of the fitted maximal effect
In short: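 HepG2 cells exposed to compound 1 hr at 37C, then Mito-MPS dye 30 min. Ratio read of aggregate (540/590 nm) versus monomer (490/535 nm) fluorescence.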

[18] = target: Glucocorticoid receptor (Homo sapiens) (UniProt P04150); test: qHTS assay to identify small molecule agonists of the glucocorticoid receptor (GR) signaling pathway (AID 720691; active means well fitted activation curve with a large enough effect in the signal ratio in the repeat runs, not every such curve was filed as active; the % refers to the signal ratio); details: GR-bla HeLa, beta-lactamase reporter ratio, 18 h; series mostly up to 62.4 µM
Sequence of Glucocorticoid receptor (Homo sapiens) (P04150 whole entry, looked up): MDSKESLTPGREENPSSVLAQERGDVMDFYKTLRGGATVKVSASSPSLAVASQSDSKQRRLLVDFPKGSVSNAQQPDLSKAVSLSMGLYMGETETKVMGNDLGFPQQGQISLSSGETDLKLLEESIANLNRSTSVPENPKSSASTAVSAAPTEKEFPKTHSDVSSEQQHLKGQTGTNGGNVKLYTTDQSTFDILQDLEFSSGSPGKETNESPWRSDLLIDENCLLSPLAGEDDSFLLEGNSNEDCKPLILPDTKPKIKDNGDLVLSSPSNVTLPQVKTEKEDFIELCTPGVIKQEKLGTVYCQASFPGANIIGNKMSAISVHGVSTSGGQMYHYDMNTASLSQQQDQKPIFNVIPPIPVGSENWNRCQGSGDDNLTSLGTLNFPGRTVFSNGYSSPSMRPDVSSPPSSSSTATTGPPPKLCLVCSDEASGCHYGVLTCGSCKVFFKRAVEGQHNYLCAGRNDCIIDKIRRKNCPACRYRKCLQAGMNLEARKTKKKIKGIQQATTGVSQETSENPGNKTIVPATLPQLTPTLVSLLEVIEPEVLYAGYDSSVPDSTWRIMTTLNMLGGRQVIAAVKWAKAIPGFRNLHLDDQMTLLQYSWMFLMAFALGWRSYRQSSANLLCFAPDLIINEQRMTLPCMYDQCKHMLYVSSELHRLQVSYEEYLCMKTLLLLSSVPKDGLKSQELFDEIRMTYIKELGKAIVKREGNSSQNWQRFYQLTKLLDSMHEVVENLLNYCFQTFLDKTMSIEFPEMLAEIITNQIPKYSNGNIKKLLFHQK
In short: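 Beta-lactamase reporter activity, read as fluorescence intensity, was measured in GR-bla HeLa cells exposed to compounds for 18 h at 37 C and then loaded with LiveBLAzer B/G FRET substrate for 2 h at room temperature.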

[19] = target: Glucocorticoid receptor (Homo sapiens) (UniProt P04150); test: qHTS assay to identify small molecule antagonists of the glucocorticoid receptor (GR) signaling pathway (AID 720692; active means well fitted inhibition curve with a large enough effect in the signal ratio in the repeat runs, not every such curve was filed as active; the % refers to the signal ratio); details: GR-bla HeLa, beta-lactamase FRET ratio, dexamethasone-stimulated, 18 h; series mostly up to 58.5 µM
In short: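 Fluorescence from cleaved LiveBLAzer B/G FRET substrate reports GRE-driven beta-lactamase in HeLa cells; compounds are tested against 5 nM dexamethasone (final) over 18 h at 37 C, substrate incubation 2 h at room temperature.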

[20] = qHTS assay for small molecule agonists of the p53 signaling pathway (AID 651631; calls by dose curve; further: nearly all actives have a fitted effect of over 15% in size); details: HCT-116 p53RE-bla reporter, beta-lactamase FRET ratio, 16 h; series mostly up to 73.3 µM
In short: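 Quantitative high-throughput format: 4,000 p53RE-bla HCT-116 cells/well, 5 h pre-incubation, 16 h compound exposure at 37 °C, 2 h room-temperature substrate step, fluorescence intensity measured.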

Measured: Potency

CCC(C)(CCC(C)C)C(=O)O (stereo unspecified)
not listed: [17] | [18] | [19] | [20]
inactive: all other assays above

COc1ccc(OC)c(Cl)c1
not listed: [5] | [8] | [13] | [17] | [18] | [19] | [20]
inactive: all other assays above

CC(CC=O)CCCC(C)(C)O (stereo unspecified)
not listed: [12] | [20]
inactive: all other assays above

O=C(O)c1cc(Br)c(O)c(Br)c1
not listed: [12] | [20]
inactive: all other assays above

CCC(CC)CO
not listed: [13] | [18] | [19] | [20]
inactive: all other assays above

O=C(CCN1CCN(CCO)CC1)N1c2ccccc2Sc2ccc(C(F)(F)F)cc21
not listed: [7] | [17] | [18] | [19] | [20]
inactive: all other assays above

O=Cc1ccc(Cl)c(Cl)c1
not listed: [5] | [17] | [19] | [20]
inactive: all other assays above

CC(CN)CC(C)(C)CCN (stereo unspecified)
not listed: [19] | [20]
inactive: all other assays above

BrCc1cccc(Oc2ccccc2)c1
not listed: [17] | [19] | [20]
inactive: all other assays above

CC(C)C(=O)OCCc1ccccc1
not listed: [7] | [17] | [18] | [19] | [20]
inactive: all other assays above

N[C@@H](COP(=O)(O)O)C(=O)O
not listed: [20]
inactive: all other assays above

CCN(C)C(=O)Oc1cccc([C@H](C)N(C)C)c1
not listed: [5] | [8] | [17] | [19] | [20]
inactive: all other assays above

C=C(C)C(=O)OCc1ccccc1
not listed: [5] | [8] | [13] | [18] | [19] | [20]
inactive: all other assays above

CC(=O)NCCCCCC(=O)O
not listed: [1] | [2] | [8] | [18] | [19]
inactive: all other assays above

Nc1ncnc(Nc2ccccc2)n1
not listed: [7] | [13] | [19] | [20]
inactive: all other assays above

CC/C=C\CC1=C(C)CCC1=O
not listed: [17] | [18] | [19] | [20]
inactive: all other assays above

C[C@@H](Oc1ccc(CNC(=O)c2cccnc2Oc2ccc3c(c2)OCO3)c(F)c1)C(=O)O
not listed: [17] | [20]
inactive: all other assays above

NNc1nnc(NN)c2ccccc12
not listed: [8] | [12] | [17] | [18] | [19] | [20]
inactive: all other assays above

CN(C)c1ccc(C=O)cc1
not listed: [8] | [17] | [20]
inactive: all other assays above

O=C(O)c1ccc(Cl)cc1Cl
not listed: [20]
inactive: all other assays above

CC(C)OC(=O)CCCCC(=O)OC(C)C
active: [17] 54.6 µM
not listed: [7] | [8] | [12] | [19] | [20]
inactive: all other assays above

CC(=O)N[C@@H](CCC(=O)O)C(=O)O
not listed: [5] | [20]
inactive: all other assays above

O=C1c2ccccc2C(=O)c2cc(S(=O)(=O)O)ccc21
not listed: [17] | [20]
inactive: all other assays above

C[Si](C)(C)C
not listed: [5] | [7] | [19] | [20]
inactive: all other assays above

CCCCCCN
not listed: [1] | [2] | [8] | [13] | [17] | [19]
inactive: all other assays above

Cc1cccc(C)c1NC(=O)c1ccccc1C(=O)O
not listed: [1] | [2] | [12] | [13] | [19]
inactive: all other assays above

OC[C@H](Cc1cccc(O)c1)[C@H](CO)Cc1cccc(O)c1
not listed: [8] | [17] | [20]
inactive: all other assays above

CC(CO)c1ccccc1 (stereo unspecified)
not listed: [18] | [19] | [20]
inactive: all other assays above

CCOC(=O)CC(=O)c1ccccc1
not listed: [1] | [12] | [17] | [20]
inactive: all other assays above

CC[C@H](C)C(=O)O[C@H]1C[C@H](O)C=C2C=C[C@H](C)[C@H](CC[C@@H](O)C[C@@H](O)CC(=O)O)[C@H]21
not listed: [1] | [7] | [13] | [17] | [20]
inactive: all other assays above

COc1ccc2c(c1OC)C(=O)O[C@@H]2[C@H]1c2c(cc3c(c2OC)OCO3)CCN1C
not listed: [3] | [7] | [19] | [20]
inactive: all other assays above

COc1cc2c(cc1OC)[C@@H]1CC(=O)[C@@H](CC(C)C)CN1CC2
not listed: [2] | [5] | [17] | [18] | [19] | [20]
inactive: all other assays above

— PubChem BioAssay (Tox21)
